In the library only some 17% were active in any assay of this set; here they are far more common.
ATXN2 expr inh – Primary qHTS for Inhibitors of ATXN expression; HEK-293 ATXN2-luciferase reporter, luminescence, 24 h; 360,000 compounds, 0.72% hits; AID 1745845, 2022; Potency, µM (doses to about 57 µM), actives largely listed as inhibitors; note: nearly all actives have a fitted effect of over 55% in size
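qHTS (up to 57 uM final) was run with 24 h compound exposure of reporter cells at 37 °C. Each well was multiplexed: SteadyGlo luminescence measured ATXN2-luciferase expression after a fluorogenic Gly-Phe-AFC viability readout (25 uM final).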
TDP1 cell CPT – qHTS for Inhibitors of human tyrosyl-DNA phosphodiesterase 1 (TDP1): qHTS in cells in presence of CPT; 420,000 compounds, 12% hits; AID 686979, 2013; Potency, µM (top dose mostly 46.2 µM), usual class: inhibitors; chicken DT40 Tdp1-/-;hTDP1 cells + 20 nM CPT, ATP luminescence, 48 h; note: nearly all actives have a fitted effect of over 55% in size
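Chicken DT40 Tdp1-/- cells complemented with human TDP1, 400 cells/well, exposed to compounds plus 20 nM camptothecin for at least 48 h at 37 C; viability read as ATP content by CellTiter-Glo luminescence.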
ATXN viability – Viability Counterscreen for Primary qHTS for Inhibitors of ATXN expression; S2 cells (HEK-293 line with an ATXN2-luciferase reporter) viability, CellTiter-Fluor protease fluorescence, 24 h; Potency, µM (titrated, usually from 56.7 µM), hits mostly cytotoxic; 400,000 compounds, 0.49% hits; AID 651635, 2014; note: nearly all actives have a fitted effect of over 40% in size
HepG2 tox-1 – qHTS for Inhibitors of TGF-b: Cytotox Counterscreen | 410,000 compounds, 0.76% hits | HepG2 CAGA-GFP viability, ATP luminescence, 18 h | Potency, µM (highest dose often 46.1 µM), hits mostly cytotoxic | AID 588856, 2011
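CellTiter-Glo luminescence gave cytotoxicity after 18 hours at 37 degrees C. The cells were HepG2 CAGA-GFP in 1% FBS DMEM, stimulated with 500 pg/mL TGF-beta after compound addition. %Activity was normalised to no-cell wells (complete cell-killing) and DMSO (no toxicity), and curves were fitted and classified.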
TGFb inhibitor – qHTS for Inhibitors of TGF-b; 410,000 compounds, 1.2% hits; HepG2 CAGA-GFP TGF-b/SMAD3 reporter, GFP fluorescence, 18 h; TGF-beta stimulated, 500 pg/mL final; AID 588855, 2011; Potency, µM (highest dose often 46.1 µM), usual class: inhibitors; note: nearly all actives have a fitted effect of over 65% in size
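Per well, imaged GFP fluorescence of HEPG2 CAGA-GFP cells gives the signal; cells get compound, then TGF-beta (500 pg/mL final), 18 h at 37 degrees C; %Activity versus -TGF-beta and +DMSO controls.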
TDP1 cell noCPT – qHTS for Inhibitors of human tyrosyl-DNA phosphodiesterase 1 (TDP1): qHTS in cells in absence of CPT; Potency, µM (highest dose often 46.2 µM), most hits filed as inhibitors; DT40 Tdp1-/- hTDP1 cells, no CPT, ATP luminescence, 48 h; 420,000 compounds, 15% hits; note: nearly all actives have a fitted effect of over 55% in size
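A cellular qHTS used chicken DT40 cells lacking endogenous Tdp1 but carrying stably transfected human TDP1. Compounds were applied without camptothecin, and cell growth kinetics were judged by ATP-dependent luminescence after ≥48 hr.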
TGFb confirm – qHTS for Inhibitors of TGF-b: Confirmation of Cherry Picks; HepG2 CAGA-GFP TGF-b reporter, GFP fluorescence, 18 h; cells stimulated with TGF-beta, 500 pg/mL; shares compounds with TGFb inhibitor; Potency, µM (doses to about 46.1 µM), usual class: inhibitors; 1,600 compounds, 63% hits; AID 720534, 2013; note: nearly all actives have a fitted effect of over 65% in size
HepG2 tox-2 – qHTS for Inhibitors of TGF-b: Cytotox Counterscreen for Cherry Picks; shares compounds with TGFb inhibitor; HepG2 CAGA-GFP viability, ATP luminescence, 18 h; cells stimulated with TGF-beta, 500 pg/mL; Potency, µM (top dose mostly 46.1 µM), hits mostly inhibitors; 1,600 compounds, 27% hits; AID 720535, 2013; note: nearly all actives have a fitted effect of over 70% in size
CCL64 TGFb inh – qHTS for Inhibitors of TGF-b: CCL64 Cells Orthogonal Assay for Cherry Picks. shares compounds with TGFb inhibitor. CCL64 CAGA-GFP reporter, TGF-b stimulated, GFP fluorescence, 18 h. Potency, µM (highest dose often 46.1 µM), actives largely listed as inhibitors. 1,600 compounds, 41% hits; note: nearly all actives have a fitted effect of over 65% in size
COP TGFb inh – qHTS for Inhibitors of TGF-b: Hit Validation in HepG2 Cells using COP promoter; 1,600 compounds, 3% hits; Potency, µM (series often up to 46.1 µM), actives largely listed as inhibitors; AID 720537, 2013; shares compounds with TGFb inhibitor; HepG2 COP-GFP TGF-b reporter, GFP fluorescence, 18 h; cells stimulated by added recombinant TGF-beta; note: nearly all actives have a fitted effect of over 70% in size
A number is an active result; 0 = inactive; ? = inconclusive; - = no result given; ! = a repeat was not active. Calls come from the whole dose curve; as a rule, active = well fitted curve in the direction sought with a large enough effect; inconclusive = small, poorly fitted or top-dose-only effect, or another doubt; inactive = no such curve, though single readings can be large; an effect the other way counts as inactive or inconclusive.

SMILES	ATXN2 expr inh	TDP1 cell CPT	ATXN viability	HepG2 tox-1	TGFb inhibitor	TDP1 cell noCPT	TGFb confirm	HepG2 tox-2	CCL64 TGFb inh	COP TGFb inh
CC(=O)Nc1ccc(-c2ccnc3c2CC(C(=O)Nc2ccc(Cl)c(C(F)(F)F)c2)O3)cc1 (centres undefined)	?	20.6µM	?	0	14.1µM	?	8.2µM	?	23.1µM	0
Cc1cccc(N2CCN(C(=O)c3cn(C)c(=O)c4c3c3ccccc3n4C)CC2)c1C	?	22.4µM	0	0	10µM	22.4µM	?	?	20.6µM	0
O=C(Nc1cccc(Cl)c1)c1cc(N=Nc2ccc([N+](=O)[O-])cc2Cl)ccc1O	-	5.17µM	?	0	?	2.59µM	4.61µM	5.17µM	2.31µM	0
O=C1NCCN1CCNc1nc(NCc2ccccc2)nc2ccsc12	0	?	?	0	7.94µM	?	14.6µM	?	?	0
S=C(NCc1ccco1)Nc1ccc(Oc2ccc(Cl)cc2)cc1	0	?	0	0	15.8µM	?	?	?	?	0
O=S(=O)(c1cnc(Cl)c(Br)c1)N1CCN(c2ncccn2)CC1	0	0	0	0	0	0	-	-	-	-
Cc1ncc([N+](=O)[O-])n1C	0	-	0	-	-	-	-	-	-	-
Oc1ccc(C[C@H]2CNC(=S)N2C[C@H]2CCCN2C[C@H](Cc2ccccc2)N2C[C@H](Cc3ccc(O)cc3)N(CCc3ccccc3)C2=S)cc1	?	7.31µM	?	0	7.08µM	4.11µM	6.51µM	?	3.66µM	0
Cc1ccc(C(C)C)cc1NC(=O)Nc1ccc([N+](=O)[O-])cc1	-	4.61µM	?	0	7.94µM	3.66µM	?	?	18.4µM	0
Cc1nn(CCCC(=O)NCCc2ccccc2)c(=O)c2nccn12	0	0	0	0	0	0	-	-	-	-
Cc1c(Cl)ccc2sc(NC(=O)c3ccco3)nc12	0	?	0	0	0	?	-	-	-	-
O=C(C[n+]1ccc(Cc2ccccc2)cc1)Nc1ccccc1	0	?	0	0	0	?	-	-	-	-
CCS(=O)(=O)c1ncc(Cl)c(C(=O)Nc2ccc(S(=O)(=O)N(C)c3ccccc3)cc2)n1	20µM	0.73µM	20µM	4.5µM!	3.5µM	0.65µM	4.6µM	4.1µM	1.6µM	7.3µM

High-throughput results from PubChem.
